From PubChem BioAssay (NCATS)
Where “and” joins values, the source holds several entries; their conditions need not be identical. Identical values can stand only once. Records with an inconclusive call do not appear. For part of these data: Entries with a potency or affinity are not part of this list. Calls of active or inactive are those of the source.

Tests used:
[1] = Ebola virus entry assay, green fluorescence channel
[2] = Ebola virus entry assay, blue channel fluorescence
[3] = Ebola virus entry assay, green fluorescence channel; remark: listed apart in the source
[4] = Ebola virus entry assay, ratio channel readout
[5] = Ebola virus entry assay, blue channel fluorescence; remark: listed apart in the source
[6] = Ebola virus entry assay, green channel fluorescence
[7] = Ebola virus entry assay, ratio channel
[8] = qHTS Assay for Identifying Gametocytocidal Compounds (AID 743244; active = well fitted curve in the direction sought with a large enough effect; an effect the other way counts as inactive or inconclusive;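 also: % is scaled to controls: 0 for no effect and ±100 for the full control effect; actives lower the fluorescent signal which means gametocytes are killed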); conditions: P. falciparum 3D7 stage III-V gametocytes, alamarBlue, 72 h; max response: stronger effect = lower value
Summary of the method: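 Stage III–V gametocytes of P. falciparum 3D7 were seeded at 20,000 cells/well onto pre-dispensed compounds. After 72 h, 37 °C, 5% CO2, alamarBlue was added for another 24 h.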

[9] = qHTS assay for cell viability of HEK293 cells (AID 743288; active = well fitted curve in the direction sought with a large enough effect; an effect the other way counts as inactive or inconclusive; also: potency is read from the fitted curve at half-maximal effect; nearly all actives have a fitted effect of over 50% in size); conditions: ATP luminescence (CellTiter-Glo), 18 h; max response: stronger effect = lower value
Summary of the method: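 Total intracellular ATP, measured with a luciferase-coupled reagent, indicates the number of viable HEK293 cells. Exposure to test chemicals lasts 18 h at 37 C in 1,536-well format at 2,000 cells/well.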

[10] = qHTS assay for cell viability of the p53RE-bla HCT-116 cell line (AID 743292; active = well fitted curve in the direction sought with a large enough effect; an effect the other way counts as inactive or inconclusive; also: % is scaled to controls: 0 for no effect and ±100 for the full control effect; nearly all actives have a fitted effect of over 55% in size); conditions: p53RE-bla HCT-116 viability, ATP luminescence, 16 h; series mostly up to 95 µM
Summary of the method: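 Intracellular ATP of p53RE-bla HCT-116 cells measured by luciferase luminescence following 16 h compound incubation at 37 C; DMSO-only wells served as vehicle controls.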

[11] = qHTS profiling of the MIPE4 collection as inhibitors of Plasmodium falciparum (3D7) proliferation (AID 743344; call rule not given here;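 also: scaled between DMSO vehicle wells and 0.29 µM artemisinin as full inhibition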); conditions: P. falciparum 3D7 in erythrocytes, SYBR Green DNA fluorescence, 72 h; at 28.5 µM (top of the series) unless noted
Summary of the method: (§1)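 Erythrocytes infected with P. falciparum (0.3% parasitemia, 2.5% hematocrit) incubated with compounds 72 h at 37 C, 5% CO2. Lysis with saponin/Triton buffer containing SYBR Green I, overnight at room temperature in the dark; DNA fluorescence (485/535 nm) normalised to 0.29 uM artemisinin and DMSO.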

[12] = qHTS profiling of the MIPE4 collection as inhibitors of Plasmodium falciparum (DD2) proliferation (AID 743345; call rule not given here); conditions: P. falciparum Dd2 in erythrocytes, SYBR Green DNA, 72 h; at 28.5 µM (top of the series) unless noted
Summary of the method: as §1

[13] = qHTS profiling of the MIPE4 collection as inhibitors of Plasmodium falciparum (DD2) proliferation (Rep 2) (AID 743346; call rule not given here); conditions: P. falciparum Dd2 in erythrocytes, SYBR Green DNA, 72 h; at 28.5 µM (top of the series) unless noted
Summary of the method: as §1

[14] = qHTS profiling of the MIPE4 collection as inhibitors of Plasmodium falciparum (HB3) proliferation (AID 743347; call rule not given here;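 also: plate controls were DMSO vehicle wells for no effect and artemisinin wells for full effect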); conditions: P. falciparum HB3 in erythrocytes, SYBR Green DNA, 72 h; at 28.5 µM (top of the series) unless noted
Summary of the method: as §1

[15] = target: T1, Hexokinase-4 (Homo sapiens) + Glucokinase regulatory protein (Homo sapiens) (UniProt P35557+Q14397); assay: qHTS assay for inhibitors of recombinant human GCK-GKRP interaction: Diaphorase-coupled assay (AID 743205; active = well fitted curve in the direction sought with a large enough effect; an effect the other way counts as inactive or inconclusive); conditions: G6PDH/diaphorase resorufin fluorescence; series mostly up to 57.5 µM
Summary of the method: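 A kinetic fluorescence read (Ex 525/Em 590 nm, every minute for 30 minutes) tracked resorufin from a G6PDH-diaphorase coupled GCK reaction. It contained 10 nM GST-GCK, 10 nM FLAG-GKRP, 5 mM glucose, 0.4 mM ATP in Hepes pH 7.6. Normalized to with/without-enzyme DMSO controls.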

[16] = target: T1, Hexokinase-4 (Homo sapiens) + Glucokinase regulatory protein (Homo sapiens); assay: qHTS assay for inhibitors of recombinant human GCK-GKRP interaction: ADP-Glo assay (AID 743206; active = well fitted curve in the direction sought with a large enough effect; an effect the other way counts as inactive or inconclusive;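 also: plate controls were DMSO plus enzyme for no effect and no enzyme for full effect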); conditions: ADP-Glo luminescence, 60 min, 0% = vehicle-only wells with enzyme present; series mostly up to 76.9 µM
Summary of the method: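 GST-GCK and FLAG-GKRP (15 nM each in the dispensed mix, with 2 uM S6P) react with 0.4 mM ATP and 5 mM glucose (final) in Hepes pH 7.6 for 60 min at room temperature. ADP is measured by ADP-Glo luminescence.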

[17] = target: T1, Hexokinase-4 (Homo sapiens) + Glucokinase regulatory protein (Homo sapiens); assay: qHTS assay for inhibitors of recombinant human GCK-GKRP interaction: HTRF assay (AID 743207; active = well fitted curve in the direction sought with a large enough effect; an effect the other way counts as inactive or inconclusive;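 also: 0% = DMSO with GCK present and -100% = DMSO wells lacking GCK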); conditions: recombinant GCK-GKRP HTRF binding, 60 min; series mostly up to 57.5 µM
Summary of the method: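 After 60 min equilibration at room temperature with anti-FLAG XL665 and anti-GST antibodies, FRET ratio (665/615 nm, excitation 320 nm) was read. Proteins: GST-GCK and FLAG-GKRP, each 5 nM, plus 2 uM S6P, pH 7.1 buffer; GCK-free wells define minimum signal.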
For efficacy in this document: 0% is about no effect.

T1 sequence (P35557 whole entry, looked up): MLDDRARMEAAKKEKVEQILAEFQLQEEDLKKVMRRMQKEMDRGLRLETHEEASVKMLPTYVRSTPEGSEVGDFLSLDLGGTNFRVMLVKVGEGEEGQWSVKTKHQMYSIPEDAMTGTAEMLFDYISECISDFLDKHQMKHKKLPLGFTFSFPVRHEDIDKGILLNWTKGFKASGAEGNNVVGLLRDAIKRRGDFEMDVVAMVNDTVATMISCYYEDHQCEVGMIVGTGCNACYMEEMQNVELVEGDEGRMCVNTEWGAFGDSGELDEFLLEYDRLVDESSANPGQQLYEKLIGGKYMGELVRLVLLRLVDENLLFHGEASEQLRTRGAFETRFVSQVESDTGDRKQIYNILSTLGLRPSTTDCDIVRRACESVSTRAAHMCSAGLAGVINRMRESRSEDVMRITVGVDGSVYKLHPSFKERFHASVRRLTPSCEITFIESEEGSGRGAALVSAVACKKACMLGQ
T1 sequence (Q14397 whole entry, looked up): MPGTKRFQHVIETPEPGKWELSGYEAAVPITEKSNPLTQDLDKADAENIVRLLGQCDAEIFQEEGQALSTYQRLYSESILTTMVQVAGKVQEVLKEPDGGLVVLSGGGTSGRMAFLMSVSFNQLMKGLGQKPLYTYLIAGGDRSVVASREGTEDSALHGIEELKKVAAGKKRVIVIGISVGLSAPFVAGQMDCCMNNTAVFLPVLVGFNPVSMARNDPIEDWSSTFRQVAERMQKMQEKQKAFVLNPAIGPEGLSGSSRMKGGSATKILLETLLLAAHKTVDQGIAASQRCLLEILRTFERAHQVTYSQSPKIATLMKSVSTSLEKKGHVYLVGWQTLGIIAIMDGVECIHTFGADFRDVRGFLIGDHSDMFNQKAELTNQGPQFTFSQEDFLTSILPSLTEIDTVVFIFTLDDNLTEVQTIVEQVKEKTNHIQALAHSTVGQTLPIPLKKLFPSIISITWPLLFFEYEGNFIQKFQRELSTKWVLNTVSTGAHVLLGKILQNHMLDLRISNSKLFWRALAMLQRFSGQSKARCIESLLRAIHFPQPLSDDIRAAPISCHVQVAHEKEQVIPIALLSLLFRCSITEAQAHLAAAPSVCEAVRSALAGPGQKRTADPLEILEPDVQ

c1cnc2cc3c(cc2n1)C1CNCC3C1
inactive: efficacy [1] -29.9% | outcome [2] | outcome [3] | outcome [4] | outcome [5] | outcome [6]

CNS(=O)(=O)Cc1ccc2[nH]cc(CCN(C)C)c2c1
inactive: efficacy [1] 17.1% | outcome [2] | outcome [3] | outcome [4] | outcome [7] | outcome [6]

CC1(C)S[C@@H]2[C@H](NC(=O)[C@H](N)c3ccccc3)C(=O)N2[C@H]1C(=O)O
inactive: efficacy [1] -14% | outcome [2] | outcome [3] | outcome [4] | outcome [7] | outcome [6]

CO/N=C1\CN(c2nc3c(cc2F)c(=O)c(C(=O)O)cn3C2CC2)CC1CN (stereo not given)
inactive: efficacy [1] -13.2% | outcome [2] | outcome [3] | outcome [4] | outcome [7] | outcome [6]

CC(C)C1CCC(C(=O)N[C@H](Cc2ccccc2)C(=O)O)CC1 (stereo not given in full)
inactive: efficacy [1] -31.7% | outcome [2] | outcome [3] | outcome [4] | outcome [7] | outcome [6]

CC1OC(C)OC(C)O1 (stereo not given)
inactive: max response [8] -0.681% and 11.3% | efficacy [1] 12.6% | outcome [2] | outcome [3] | outcome [4] | outcome [5] | outcome [6]

N[C@@H](Cc1ccc(N(CCCl)CCCl)cc1)C(=O)O
57.1%: growth, % of control [14]
47.5%: parasite growth, % of DMSO control [11]
active: Potency [9] 50.1 µM
inactive: max response [8] 7.49% | Potency [10] | efficacy [1] 12.7% | outcome [2] | outcome [3] | outcome [4] | outcome [5] | outcome [6]
31.9%: parasite growth, % of control (lower = inhibition) [13]
21.4%: parasite growth remaining, % of DMSO control (lower = more inhibition) [12]

Nc1nc2c(ncn2COCCO)c(=O)[nH]1
inactive: efficacy [1] -5.83% | outcome [2] | outcome [3] | outcome [4] | outcome [7] | outcome [6]

Nc1ccn([C@@H]2O[C@H](CO)[C@@H](O)C2(F)F)c(=O)n1
inactive: efficacy [1] -29.1% | outcome [2] | outcome [3] | outcome [4] | outcome [7] | outcome [6]

O=C1NC(=O)C(c2ccccc2)(c2ccccc2)N1
inactive: efficacy [1] 9.61% | outcome [2] | outcome [3] | outcome [4] | outcome [5] | outcome [6]

CCN(C(C)=O)c1cccc(-c2ccnc3c(C#N)cnn23)c1
inactive: max response [8] 4.87% | efficacy [1] 22.6% | outcome [2] | outcome [3] | outcome [4] | outcome [5] | outcome [6]

CCC(C(N)=O)N1CCCC1=O (stereo not given)
inactive: max response [8] -7.9% | efficacy [1] -12.2% | outcome [2] | outcome [3] | outcome [4] | outcome [7] | outcome [6]

O=C1OCCN1/N=C/c1ccc([N+](=O)[O-])o1
inactive: efficacy [1] 18% | outcome [2] | outcome [3] | outcome [4] | outcome [7] | outcome [6]

O=C1NC(c2ccccc2)(c2ccccc2)C(=O)N1COP(=O)(O)O
inactive: efficacy [1] -16% | outcome [2] | outcome [3] | outcome [4] | outcome [7] | outcome [6]

NCC1(CC(=O)O)CCCCC1
inactive: outcome [15] | outcome [16] | outcome [17] | max response [8] 10.3% | efficacy [1] -9.69% | outcome [2] | outcome [3] | outcome [4] | outcome [7] | outcome [6]
94.9%: growth, % of control [14]
87.6%: parasite growth remaining, % of DMSO control (lower = more inhibition) [12]
58.3%: parasite growth, % of DMSO control [11]

CCOC(=O)[C@H](CCc1ccccc1)N[C@@H](C)C(=O)N1Cc2cc(OC)c(OC)cc2C[C@H]1C(=O)O
inactive: efficacy [1] 30.5% | outcome [2] | outcome [3] | outcome [4] | outcome [7] | outcome [6]

C=C1CC[C@@]2(O)[C@H]3Cc4ccc(O)c5c4[C@@]2(CCN3CC2CC2)[C@H]1O5
inactive: max response [8] 7.59% | efficacy [1] 46.6% | outcome [2] | outcome [3] | outcome [4] | outcome [7] | outcome [6]

CC(c1cc2ccccc2s1)N(O)C(N)=O (stereo not given)
inactive: efficacy [1] -17.4% | outcome [2] | outcome [3] | outcome [4] | outcome [7] | outcome [6]

CCOC(=O)N1CCC(=C2c3ccc(Cl)cc3CCc3cccnc32)CC1
inactive: efficacy [1] 62.3% | outcome [2] | outcome [3] | outcome [4]
active: AC50 [7] 6.31 µM

NS(=O)(=O)c1cc2c(cc1Cl)NC=NS2(=O)=O
inactive: efficacy [1] -8.1% | outcome [2] | outcome [3] | outcome [5] | outcome [6]

Cc1ccc(-c2nc3ccc(C)cn3c2CC(=O)N(C)C)cc1
inactive: max response [8] 7.35% | efficacy [1] -21.9% | outcome [2] | outcome [3] | outcome [4] | outcome [6]

C1N2CN3CN1CN(C2)C3
inactive: efficacy [1] 14.5% | outcome [2] | outcome [3] | outcome [4] | outcome [6]

CCCN(CCC)CCc1cccc2c1CC(=O)N2
inactive: efficacy [1] 29.5% | outcome [2] | outcome [3] | outcome [4] | outcome [6]

CC(C)(C(=O)O)c1ccc(C(O)CCCN2CCC(C(O)(c3ccccc3)c3ccccc3)CC2)cc1 (stereo not given)
inactive: efficacy [1] -13% | outcome [2] | outcome [3] | outcome [4] | outcome [6]

CCCNC(=O)NS(=O)(=O)c1ccc(Cl)cc1
inactive: efficacy [1] -18.6% | outcome [2] | outcome [3] | outcome [4] | outcome [6]

CN(CCOc1ccc(CC2SC(=O)NC2=O)cc1)c1ccccn1 (stereo not given)
inactive: efficacy [1] -12.2% | outcome [2] | outcome [3] | outcome [4] | outcome [6]

O=C(O)P(=O)(O)O
inactive: efficacy [1] -12.5% | outcome [2] | outcome [3] | outcome [4] | outcome [6]

O=C(O)COCCN1CCN(C(c2ccccc2)c2ccc(Cl)cc2)CC1 (stereo not given)
inactive: efficacy [1] -24.1% | outcome [2] | outcome [3] | outcome [4] | outcome [6]

CC(C(=O)O)c1cccc(C(=O)c2ccccc2)c1 (stereo not given)
inactive: efficacy [1] 11.5% | outcome [2] | outcome [3] | outcome [5] | outcome [6]

CN(C)/N=N/c1nc[nH]c1C(N)=O
inactive: efficacy [1] -24.1% | outcome [2] | outcome [3] | outcome [4] | outcome [6]

C[C@H]1[C@H](NC(=O)/C(=N/OC(C)(C)C(=O)O)c2csc(N)n2)C(=O)N1S(=O)(=O)O (stereo in doubt)
inactive: efficacy [1] 16.2% | outcome [2] | outcome [3] | outcome [7] | outcome [6]

C[C@]12CC[C@H]3[C@@H](CCC4=CC(=O)CC[C@@H]43)[C@@H]1CC[C@@H]2OC(=O)CCc1ccccc1
inactive: max response [8] 0.188% | efficacy [1] -39.3% | outcome [2] | outcome [3] | outcome [4] | outcome [6]

NC(=O)N1c2ccccc2CC(=O)c2ccccc21
inactive: efficacy [1] -11.2% | outcome [2] | outcome [3] | outcome [5] | outcome [6]

N[C@@H]1CONC1=O
inactive: efficacy [1] -13.4% | outcome [2] | outcome [3] | outcome [4] | outcome [6]

CC1Cc2ccccc2N1NC(=O)c1ccc(Cl)c(S(N)(=O)=O)c1 (stereo not given)
83.7%: parasite growth, % of DMSO control [11]
inactive: efficacy [1] 11.5% | outcome [2] | outcome [3] | outcome [4] | outcome [6]
34.3%: parasite growth remaining, % of DMSO control (lower = more inhibition) [12]

NC(=O)OCC(COC(N)=O)c1ccccc1
inactive: efficacy [1] -25.6% | outcome [2] | outcome [3] | outcome [4] | outcome [6]

Cc1cccc(Nc2ccncc2S(=O)(=O)NC(=O)NC(C)C)c1
inactive: efficacy [1] -34.9% | outcome [2] | outcome [3] | outcome [4] | outcome [6]
